# Results reported in PubChem BioAssay.
# The source made the active and inactive calls. Unless noted, the rule behind the calls is not given here.
# What was measured:
# [1] = anti-His antibody binders, primary screen, artefact control for SMM control protein annotation, biochemical, small-molecule microarray, 635 nm fluorescence (AID 1128); details: anti-His Alexa647 antibody binding, higher = more signal;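 note: score merges feature fluorescence with signal-to-noise for each printed compound spot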
# [2] = system: Human papillomavirus type 1a E7 protein (residues 1-88); assay: HPV1a E7 small-molecule binders, primary screen, biochemical, small-molecule microarray, residues 1-88, 635 nm (AID 1129); details: small-molecule microarray binding, fluorescence 635 nm; higher = more signal
# [3] = biological target: Focal adhesion kinase 1 (Homo sapiens) (UniProt Q05397); assay: small-molecule microarray binders of FAK, primary screen, biochemical, 635/667 nm fluorescence, BSA, DTT (AID 1130); details: PTK2 binding, 635 nm fluorescence, higher = more signal;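 note: composite of spot emission at 667 nm and signal to noise over triplicate slides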
# Sequence of Focal adhesion kinase 1 (Homo sapiens) (Q05397 whole entry, looked up): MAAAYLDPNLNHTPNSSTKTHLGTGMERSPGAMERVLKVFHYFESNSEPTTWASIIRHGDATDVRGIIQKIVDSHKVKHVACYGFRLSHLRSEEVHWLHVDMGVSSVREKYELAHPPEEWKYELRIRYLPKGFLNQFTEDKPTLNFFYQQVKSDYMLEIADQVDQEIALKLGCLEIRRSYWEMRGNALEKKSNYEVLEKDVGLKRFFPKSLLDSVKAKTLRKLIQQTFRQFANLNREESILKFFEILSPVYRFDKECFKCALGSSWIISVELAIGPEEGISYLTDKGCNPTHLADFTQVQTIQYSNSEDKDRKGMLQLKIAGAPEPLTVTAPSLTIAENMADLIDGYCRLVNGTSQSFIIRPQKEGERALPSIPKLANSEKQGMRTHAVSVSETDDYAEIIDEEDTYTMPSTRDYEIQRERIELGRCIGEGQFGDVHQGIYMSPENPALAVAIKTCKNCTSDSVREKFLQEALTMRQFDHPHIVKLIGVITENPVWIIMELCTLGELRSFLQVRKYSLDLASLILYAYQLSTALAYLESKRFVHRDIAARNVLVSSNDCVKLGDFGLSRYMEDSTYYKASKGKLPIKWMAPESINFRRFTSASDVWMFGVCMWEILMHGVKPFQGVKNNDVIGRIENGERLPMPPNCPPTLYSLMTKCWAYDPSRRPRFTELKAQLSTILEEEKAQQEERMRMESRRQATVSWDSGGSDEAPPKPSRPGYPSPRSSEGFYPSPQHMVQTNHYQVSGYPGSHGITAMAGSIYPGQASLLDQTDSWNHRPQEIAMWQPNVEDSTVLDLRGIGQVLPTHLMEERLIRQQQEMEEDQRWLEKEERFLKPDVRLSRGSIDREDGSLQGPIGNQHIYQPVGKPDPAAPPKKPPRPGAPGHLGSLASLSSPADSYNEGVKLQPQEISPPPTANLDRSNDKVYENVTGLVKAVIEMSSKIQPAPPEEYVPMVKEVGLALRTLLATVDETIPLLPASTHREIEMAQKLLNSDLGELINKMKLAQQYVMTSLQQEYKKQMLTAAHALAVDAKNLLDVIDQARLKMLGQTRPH
# [4] = system: Fibrinogen (Alexa647-labelled); assay: fibrinogen binders on compound microarrays, profiling panel, artefact control for SMM control-protein annotation, biochemical, small-molecule microarray, 635/667 nm fluorescence (AID 1131); details: fibrinogen-A647 binding fluorescence, higher = more signal;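 note: z-score merges 667 nm fluorescence with per-spot signal-to-noise over triplicate slides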
# [5] = biological target: Follistatin (Homo sapiens) (UniProt P19883); assay: follistatin binders on small-molecule microarrays, primary screen, biochemical, small-molecule microarray, 635/667 nm fluorescence (AID 1132); details: FST binding, 635 nm fluorescence, higher = more signal
# Sequence of Follistatin (Homo sapiens) (P19883 whole entry, looked up): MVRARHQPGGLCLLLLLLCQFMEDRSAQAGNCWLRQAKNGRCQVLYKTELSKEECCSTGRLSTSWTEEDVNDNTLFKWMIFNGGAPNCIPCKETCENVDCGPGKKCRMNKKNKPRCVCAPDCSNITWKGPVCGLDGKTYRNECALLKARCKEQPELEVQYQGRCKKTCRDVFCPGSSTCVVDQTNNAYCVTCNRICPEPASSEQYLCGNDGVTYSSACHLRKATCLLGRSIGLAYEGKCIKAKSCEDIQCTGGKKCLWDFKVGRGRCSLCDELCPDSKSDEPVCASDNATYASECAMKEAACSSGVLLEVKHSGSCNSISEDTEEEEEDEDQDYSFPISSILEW
# [6] = biological target: Fibroblast growth factor 2 (Homo sapiens) (UniProt P09038); assay: FGF2 binders on small-molecule microarrays, primary screen, biochemical, small-molecule microarray, 635/667 nm fluorescence (AID 1133); details: small-molecule microarray binding, FGF2, fluorescence 635/667; higher = more signal
# Sequence of Fibroblast growth factor 2 (Homo sapiens) (P09038 whole entry, looked up): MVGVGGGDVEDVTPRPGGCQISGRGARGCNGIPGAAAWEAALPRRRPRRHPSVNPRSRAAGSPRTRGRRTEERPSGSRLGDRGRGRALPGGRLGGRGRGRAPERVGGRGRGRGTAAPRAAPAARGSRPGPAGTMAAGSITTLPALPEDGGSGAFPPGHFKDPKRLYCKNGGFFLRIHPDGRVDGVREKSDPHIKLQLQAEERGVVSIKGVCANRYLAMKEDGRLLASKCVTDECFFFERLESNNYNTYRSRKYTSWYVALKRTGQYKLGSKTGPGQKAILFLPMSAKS
# [7] = mitochondrial membrane potential change in A549 cells, profiling panel, cell-based, JC-1 fluorescence, basal, 24 h, 100 nL (AID 1138); details: higher = more signal;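 note: A549 lung adenocarcinoma cells under basal conditions with no added stimulus; test concentration not given here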
# Lefty1 = Lefty1 binders on small-molecule microarrays, primary screen, biochemical, small-molecule microarray, 635/667 nm fluorescence (AID 1139); details: small-molecule microarray binding, fluorescence 635/667; higher = more signal
# [8] = system: wheat germ agglutinin (Triticum aestivum), Alexa647-labelled; assay: wheat germ agglutinin binders on compound microarrays, profiling panel, artefact control for SMM control-protein annotation, biochemical, small-molecule microarray, 635/667 nm fluorescence (AID 1140); details: WGA-A647 binding, 635 nm fluorescence, higher = more signal;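 note: score merges 667 nm feature emission with signal to noise over triplicate slides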
# [9] = biological target: Luciferin 4-monooxygenase (Photinus pyralis) (UniProt P08659); assay: firefly luciferase enzyme inhibitors, primary screen, biochemical, luminescence, purified enzyme, 2006 set (AID 1141); details: SteadyGlo luminescence, 30 min, higher = more signal, called active from +8 up or from −8 down;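 note: cell-free assay with purified firefly luciferase at 100 ng per well in PBS; test concentration not given here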
# Sequence of Luciferin 4-monooxygenase (Photinus pyralis) (P08659 whole entry, looked up): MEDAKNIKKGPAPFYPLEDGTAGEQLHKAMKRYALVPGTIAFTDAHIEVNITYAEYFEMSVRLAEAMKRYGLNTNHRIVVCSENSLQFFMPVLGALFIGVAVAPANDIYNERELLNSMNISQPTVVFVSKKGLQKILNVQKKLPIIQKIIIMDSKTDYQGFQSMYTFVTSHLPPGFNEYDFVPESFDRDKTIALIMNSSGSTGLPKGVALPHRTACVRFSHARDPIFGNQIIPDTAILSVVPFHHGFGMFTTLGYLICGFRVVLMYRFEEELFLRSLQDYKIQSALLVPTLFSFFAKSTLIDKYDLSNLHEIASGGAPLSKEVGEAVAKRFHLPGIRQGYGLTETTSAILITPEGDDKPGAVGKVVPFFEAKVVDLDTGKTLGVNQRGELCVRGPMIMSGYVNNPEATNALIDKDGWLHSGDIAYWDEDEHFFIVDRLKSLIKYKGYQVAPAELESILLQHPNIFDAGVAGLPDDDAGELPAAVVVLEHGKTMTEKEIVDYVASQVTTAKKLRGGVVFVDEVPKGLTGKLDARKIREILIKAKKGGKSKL
# [10] = system: Wnt5a (protein binding on small-molecule microarray); assay: Wnt5a binders on small-molecule microarray, primary screen, biophysical, 635/667 nm fluorescence (AID 1142); details: 635 nm fluorescence, higher = more signal;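 note: fluorescence read at 667 nm with signal to noise per printed feature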
# [11] = cell viability in Huh7 cells, primary screen, cytotoxicity control for HCV replication inhibitor project, CellTiter-Glo luminescence, basal, 48 h (AID 1143); details: Huh7 HCV replicon, higher = more signal, called active from +8 up or from −8 down;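 note: Huh7 hepatoma cells carrying a hepatitis C replication reporter with no stimulus; test concentration not given here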
# [12] = P. aeruginosa biofilm formation inhibitors, primary screen, PAO1 strain, BacTiter-Glo luminescence, LB-PBS (AID 1144); details: 12 h, higher = more signal
# [13] = CREB reporter modulators without forskolin, primary screen, cell-based, PC12, CRE-LacZ reporter, unstimulated (AID 1145); details: no forskolin, luminescence, 4.5 h, higher = more signal, called active from +8 up or from −8 down
# [14] = CREB reporter modulators under forskolin, primary screen, cell-based, PC12, CRE-LacZ reporter, forskolin-stimulated (AID 1146); details: luminescence, 4.5 h, higher = more signal, called active from +8 up or from −8 down;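 note: PC12 cells with 6xCRE LacZ reporter stimulated by forskolin 10 µM; beta-galactosidase reporter signal reflecting CREB driven transcription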
# [15] = biological target: Streptavidin (Streptomyces avidinii) (UniProt P22629); assay: streptavidin binders on small-molecule microarray, primary screen, artefact control for SMM compound annotation, biophysical, 635/667 nm fluorescence (AID 1147); details: streptavidin binding, higher = more signal;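 note: signal reflects streptavidin binding to arrayed compounds as a control protein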
# Sequence of Streptavidin (Streptomyces avidinii) (P22629 whole entry, looked up): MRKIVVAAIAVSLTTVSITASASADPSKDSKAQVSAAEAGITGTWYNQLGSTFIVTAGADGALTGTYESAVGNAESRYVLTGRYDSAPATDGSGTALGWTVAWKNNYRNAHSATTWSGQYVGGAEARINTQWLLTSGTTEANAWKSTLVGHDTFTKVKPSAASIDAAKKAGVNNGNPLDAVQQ
# [16] = small-molecule binders of probe aInhba, primary screen, biochemical, small-molecule microarray, 635/667 nm fluorescence (AID 1148); details: higher = more signal;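 note: score merges 667nm spot fluorescence with signal-to-noise for antibody binding to printed compounds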
# Torsin-1A (Homo sapiens) [17] = biological target: Torsin-1A (Homo sapiens) (UniProt O14656); assay: torsin A binders from cell lysate, primary screen, small-molecule microarray, wild-type, 635/667 nm (AID 1149); details: COS7 hTOR1A-WT lysate, 635 nm fluorescence, higher = more signal
# Sequence of Torsin-1A (Homo sapiens) (O14656 whole entry, looked up): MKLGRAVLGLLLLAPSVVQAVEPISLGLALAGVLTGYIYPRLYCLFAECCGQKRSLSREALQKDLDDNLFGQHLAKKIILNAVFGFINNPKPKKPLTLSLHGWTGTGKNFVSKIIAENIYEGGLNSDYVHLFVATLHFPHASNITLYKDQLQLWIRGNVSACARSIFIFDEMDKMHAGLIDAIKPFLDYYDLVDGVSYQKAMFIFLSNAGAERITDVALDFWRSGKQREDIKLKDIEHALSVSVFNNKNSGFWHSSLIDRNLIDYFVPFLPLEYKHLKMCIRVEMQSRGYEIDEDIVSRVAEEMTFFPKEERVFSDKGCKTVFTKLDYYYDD
# Torsin-1A (Homo sapiens) [18] = biological target: Torsin-1A (Homo sapiens) (UniProt O14656); assay: small-molecule binders of mutant TOR1A in lysate, primary screen, cell lysate, small-molecule microarray, COS7 lysate, 635/667 nm fluorescence (AID 1150); details: COS7 hTOR1A mutant lysate, 635 nm fluorescence, higher = more signal;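 note: score pools 667 nm emission and signal to noise measuring lysate protein binding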
# [19] = system: Sonic hedgehog protein (Shh); assay: small-molecule binders of Shh protein, primary screen, biochemical, small-molecule microarray, 635/667 nm fluorescence (AID 1151); details: small-molecule microarray binding, 635 nm fluorescence; higher = more signal;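 note: Shh protein binding to compounds spotted on small-molecule microarray slides; score combines spot fluorescence intensity with signal-to-noise across triplicate slides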
Structure (SMILES),composite z-score [1],composite z-score [2],composite z-score [3],composite z-score [4],composite z-score [5],composite z-score [6],z-score [7],composite z-score (Lefty1),composite z-score [8],z-score [9],composite z-score [10],z-score [11],z-score [12],z-score [13],z-score [14],composite z-score [15],composite z-score [16],composite z-score (Torsin-1A (Homo sapiens) [17]),composite z-score (Torsin-1A (Homo sapiens) [18]),composite z-score [19]
CC(=O)NCCCC[C@@H]1NC(=O)[C@@H]2C[C@H](C(=O)NCc3ccc(F)cc3)[C@H](c3cccc(OCCO)c3)N2C1=O,1.6,0.308,-0.135,0.371,1.3,1.7,1.25,0.115,-0.087,-0.425 (inactive),0.0719,-0.608 (inactive),-0.225 (inactive),0.537 (inactive),0.517 (inactive),-0.454,-0.0209,0.544,1.05,1.8
COC(=O)[C@@]1(Cc2ccc(OC)cc2)[C@H]2c3cc(C(=O)N(C)C)n(CCc4ccc(OC)c(Br)c4)c3C[C@H]2CN1C(=O)c1ccccc1,2.28,1.23,2.29,0.891,0.85,-0.763,0.37,-0.545,1.37,0.253 (inactive),0.839,-3.88 (inactive),0.28 (inactive),0.39 (inactive),0.0318 (inactive),1.95,0.993,-0.242,0.733,0.116
Cc1ccc(S[C@]2(C(=O)O)CC(=O)N(Cc3cc(C(F)(F)F)cc(C(F)(F)F)c3)[C@@H]2c2ccc(CO)cc2I)cc1,-0.339,-0.664,0.0035,-1.56,-0.251,-0.325,-0.603,-0.89,-1.09,-1.3 (inactive),0.176,-2.71 (inactive),0.519 (inactive),0.261 (inactive),0.859 (inactive),-0.718,-0.106,-1.1,-0.3,0.42
N#Cc1ccc(NN2C(C(O)c3ccc(I)cc3)C=CC3C(=O)N(c4ccccc4)C(=O)C32)cc1 (centres undefined),1.33,1.25,0.945,0.945,0.402,-0.194,1.96,-0.491,1.3,0.628 (inactive),0.205,0.559 (inactive),-0.363 (inactive),-1.49 (inactive),-0.755 (inactive),0.941,-0.0645,-0.147,0.629,-0.468
COc1ccc(NN2C(C(O)c3cc(OC)c(OC)c(OC)c3)C=CC3C(=O)N(C4CCCCC4)C(=O)C32)cc1 (centres undefined),0.717,1.21,1.06,0.965,0.412,-0.418,0.469,0.133,1.22,0.582 (inactive),0.866,-1.6 (inactive),-0.272 (inactive),0.285 (inactive),0.907 (inactive),1.14,0.294,-0.125,0.236,0.377
Cc1ccc(S[C@]2(C(=O)NCCCN(C)C)CC(=O)N(Cc3ccccc3)[C@@H]2c2ccc(CO)cc2I)cc1,0.412,-0.0835,0.152,0.233,-0.143,-1.33,3.68,-0.892,0.876,-0.0307 (inactive),-0.278,-2.97 (inactive),0.831 (inactive),0.531 (inactive),2.84 (inactive),-0.0112,-0.0645,-1.84,-1.08,-0.824
CO[C@H]1O[C@H](CO)[C@@H](OC(=O)Nc2ccccc2)[C@H](OC(=O)Nc2ccc3c(c2)OCO3)[C@@H]1OC(=O)Nc1ccc2c(c1)OCO2,2.53,1.2,1.02,0.771,0.87,0.0385,1.18,0.563,1.21,-5.6 (inactive),0.328,-3.67 (inactive),,0.185 (inactive),-2.4 (inactive),0.232,-0.0079,0.433,0.876,0.599
CCOC(=O)C1=CC[C@@H](c2ccccc2)N(S(=O)(=O)c2ccc(C)cc2)[C@H]1C,1.18,1.24,0.147,1.02,0.92,0.952,3.66,0.778,0.457,0.347 (inactive),0.532,-4.32 (inactive),0.165 (inactive),-0.0137 (inactive),-0.664 (inactive),1.85,-0.153,1.41,1.25,0.747
COC(=O)C1=CC(c2ccc(CO)cc2)=CC(c2cccs2)N(Cc2cccc(OC(F)(F)F)c2)C=C1C(=O)OC (centres undefined),2.15,1.23,0.409,0.97,0.289,-0.316,1.49,0.0703,1.4,-0.926 (inactive),0.0365,-3.08 (inactive),0.714 (inactive),0.0924 (inactive),-0.287 (inactive),2.29,0.248,0.947,0.76,0.381
COC(=O)[C@@]1(Cc2ccccc2CN=[N+]=[N-])N=C(c2ccc(OCCCO)cc2)O[C@H]1c1ccccc1N=[N+]=[N-],-0.0307,0.339,1.96,0.694,0.832,0.0085,-0.403,0.79,0.727,-10.1 (active),0.54,-3.9 (inactive),-0.174 (inactive),2.28 (inactive),-0.505 (inactive),-0.104,-0.0645,-1.42,-0.855,1.77
COC(=O)[C@@]1(Cc2ccccc2N=[N+]=[N-])N=C(c2ccc(OCCCO)cc2)O[C@H]1c1ccccc1CN=[N+]=[N-],1.65,1.02,0.926,0.168,1.29,0.609,1.02,-0.213,0.727,-1.76 (inactive),0.171,-5.31 (inactive),1.18 (inactive),3.33 (inactive),-0.412 (inactive),-0.46,-0.0102,-0.181,-0.303,0.144
